Source: PubChem
Marburg entry inh = Marburg virus entry inhibition; 300,000 tested, 1.8% active; Potency, µM (titrated, usually from 37.8 µM), without a hit: top-dose activity change, negative = inhibition, actives largely listed as inhibitors; AID 540276; Marburg virus pseudotyped entry inhibition, cell reporter; calls by dose curve; tested in HEK293 cells; further: potency means the concentration at half of the fitted maximal effect; on the % scale 0 is the no-effect control and ±100 the full control effect
Shiga inhibitor = inhibitors of Shiga toxin in Vero cells. Vero cells, Shiga toxin protein synthesis inhibition reporter. inhibition, % at 38.7 µM. 290,000 tested, 9.2% active; in the data active means inhibition mostly above about 28%, no sharp cut-off; inactive means mostly below about 43%; further: 0% is about no effect
Lassa entry inh = blocks Lassa virus binding to or entry into cells; 300,000 tested, 1.2% active; AID 540256; Potency, µM (doses to about 37.9 µM), inactives show top-dose activity change, negative = inhibition, hits mostly inhibitors; Lassa virus pseudotype entry inhibition, cell reporter; calls by dose curve; tested in HEK293 cells; further: potency means the concentration at half of the fitted maximal effect; on the % scale 0 is the no-effect control and ±100 the full control effect; nearly all actives have a fitted effect of over 50% in size
Cycloheximide cs = affects cycloheximide protein synthesis inhibition readout, counter-screen; 300,000 tested, 12% active; cell reporter, cycloheximide protein synthesis inhibition counterscreen; AID 2314; max response, %; in the data active means max response mostly above about 13%, no sharp cut-off; inactive means mostly below about 14%; further: read at 38.3 µM for the half of the compounds with a filed dose; 0% is about no effect
Active calls of the source: *; [ ] = another dose, or the depositor's remark. This is a sample that favours compounds with a hit; in the whole collection about 12% have one here.

O=C(c1cc2ccccc2oc1=O)N(Cc1ccccc1F)C1CCS(=O)(=O)C1 (stereo not drawn) was read as Shiga inhibitor 59.8* and Cycloheximide cs 31.0*.
For CCC(c1nnc(SCC(=O)NC2CCCCC2)n1Cc1ccccc1)N(C)C (stereo not drawn) the results were Marburg entry inh 1.6%[46.1 µM] and Lassa entry inh inconclusive.
`Cc1cc(-c2ccc(N3CCOCC3)cc2)nc2ccccc12` gave Marburg entry inh inconclusive, Shiga inhibitor 27.6*, Lassa entry inh -23.7% and Cycloheximide cs 30.4*.
For N=c1oc2ccccc2cc1C(=O)Nc1ccc(F)cc1 the results were Marburg entry inh 21.3%[46.1 µM], Shiga inhibitor 92.2*, Lassa entry inh 12.0%[46.1 µM] and Cycloheximide cs 29.5*.
`COc1cccc(CNC(=O)C2CCN(C(=O)c3sccc3-n3cccc3)CC2)c1` gave Marburg entry inh -16.8%[46.1 µM].
COc1ccccc1C(=O)n1nc(-c2ccccc2)nc1NCc1ccco1 was read as Marburg entry inh -0.2%, Shiga inhibitor 46.2, Lassa entry inh 42.0%[14.3 µM] and Cycloheximide cs 20.6*.
`NC(=O)C1(N2CCCCC2)CCN(c2nc(-c3ccc(Br)cc3)cs2)CC1` gave Marburg entry inh 20.5%, Shiga inhibitor -28.3, Lassa entry inh -11.7% and Cycloheximide cs -14.0.
`CNC(=S)N(Cc1ccc(OC)cc1)C1CC(=O)N(c2ccc(OC)cc2)C1=O` (stereo not drawn) gave Marburg entry inh -14.2%[46.1 µM], Shiga inhibitor 2.9, Lassa entry inh -26.7% and Cycloheximide cs -1.3.
For O=C(Nc1ccccc1SCC1CSc2nc3ccccc3c(=O)n21)c1ccccc1Cl (stereo not drawn) the results were Marburg entry inh inconclusive, Shiga inhibitor 13.0, Lassa entry inh inconclusive and Cycloheximide cs -1.0.
O=C(O)c1ccc(N=NNc2cccc([N+](=O)[O-])c2)cc1 was read as Marburg entry inh inconclusive, Shiga inhibitor 108.4*, Lassa entry inh inconclusive and Cycloheximide cs 41.8*.
`COc1ccc2nc(NC(=O)CCNC(=O)c3ccccc3Cl)sc2c1` gave Marburg entry inh inconclusive, Shiga inhibitor 76.6*, Lassa entry inh -5.4% and Cycloheximide cs 32.6*.
COC(=O)c1c(C)[nH]c(C(=O)/C=C/c2ccccc2)c1C was read as Marburg entry inh inconclusive, Shiga inhibitor 89.0*, Lassa entry inh -2.3% and Cycloheximide cs 43.5*.
For CCOC(=O)c1ccc(NC(=O)CN2C(=O)CSCC2=O)cc1 the results were Marburg entry inh 1.7%, Shiga inhibitor -10.3, Lassa entry inh 2.7% and Cycloheximide cs 10.1.
COc1ccc(NC(=O)c2[nH]ncc2[N+](=O)[O-])cc1 was read as Shiga inhibitor 63.5 and Cycloheximide cs 25.6*.
For CCOC(=O)c1c(C)[nH]c(CCC(=O)Nc2ccc(C)c(F)c2)c1C the results were Lassa entry inh -11.5%[46.1 µM].
For COc1ccc(CN(C(=O)Nc2ccccc2)c2ccccn2)cc1OC the results were Marburg entry inh 2.8%[46.1 µM] and Lassa entry inh 0.1%[46.1 µM].
Screening CCN(CC)S(=O)(=O)c1ccc(S(=O)(=O)N2CCCC(C(=O)NC3CC3)C2)cc1 (stereo not drawn) returned Marburg entry inh inconclusive, Shiga inhibitor 29.8, Lassa entry inh -19.0% and Cycloheximide cs -6.0.
For CCOC(=O)c1sc(NCC2CCCO2)nc1C (stereo not drawn) the results were Marburg entry inh 25.5%[46.1 µM], Shiga inhibitor 10.0, Lassa entry inh 14.3% and Cycloheximide cs active.
`CCOc1ccccc1NC(=O)CN(c1ccc(OC)cc1OC)S(=O)(=O)c1ccccc1[N+](=O)[O-]` gave Marburg entry inh 10µM*, Shiga inhibitor 6.3, Lassa entry inh 0.8%[46.1 µM] and Cycloheximide cs 0.6.
`COc1cc(NC(=O)CN2C(=O)C(c3ccc(C)cc3)=NC23CCCCCC3)cc(OC)c1` gave Marburg entry inh -8.9%[46.1 µM] and Lassa entry inh -2.4%[46.1 µM].
Screening N#CC(Cc1ccc(OC(F)F)cc1)c1nc2ccccc2[nH]1 (stereo not drawn) returned Marburg entry inh -9.2%, Shiga inhibitor 65.9*, Lassa entry inh inconclusive and Cycloheximide cs 26.3*.
For O=C(N/N=C/c1c(O)n(C2CCCCC2)c(=S)[nH]c1=O)c1ccccc1O the results were Shiga inhibitor 10.9 and Cycloheximide cs 15.3.
Cc1cccc(C)c1NC(=O)CN1C(=O)c2cccc3cccc1c23 was read as Lassa entry inh 3.2%[46.1 µM].
Screening CCCOc1ccc(C(=O)N(Cc2cccs2)c2ccc(C)cc2)cc1 returned Marburg entry inh -6.7%[46.1 µM] and Lassa entry inh -19.5%[46.1 µM].
COC(=O)COc1ccc(NS(=O)(=O)c2cccc([N+](=O)[O-])c2)cc1 was read as Marburg entry inh -15.1%[46.1 µM], Shiga inhibitor -3.3, Lassa entry inh -12.7% and Cycloheximide cs -2.1.
`Cn1sc(=O)n(Cc2ccccc2)c1=O` gave Shiga inhibitor -8.6 and Cycloheximide cs -10.0.
Screening COC(=O)Cn1c(SCc2ccccc2)nc2ccccc21 returned Marburg entry inh -12.2%, Shiga inhibitor 48.4, Lassa entry inh 5.8% and Cycloheximide cs 18.5*.
`O=C1CSC(c2ccccc2)N1Cc1ccccn1` (stereo not drawn) gave Marburg entry inh 0.9%, Shiga inhibitor -3.1, Lassa entry inh -2.2% and Cycloheximide cs 1.7.
`Cc1cccc(NC(=O)COC(=O)c2nn(C)c(=O)c3ccccc23)c1C` gave Marburg entry inh -1.8% and Lassa entry inh -27.6%.
For COc1ccccc1-c1ccc(Nc2cccc(C(F)(F)F)c2)nn1 the results were Marburg entry inh -0.4%, Shiga inhibitor 13.7, Lassa entry inh -0.6% and Cycloheximide cs 14.8*.
Screening Cc1ccc(S(=O)(=O)N2CCC(C(=O)N/N=C/c3ccncc3)CC2)cc1 returned Shiga inhibitor -14.6 and Cycloheximide cs -1.2.
For CCCC(=O)NC(=S)Nc1cccc2c(O)cccc12 the results were Marburg entry inh -0.1%[46.1 µM], Shiga inhibitor 11.4, Lassa entry inh 0.6%[46.1 µM] and Cycloheximide cs 0.5.
`Cc1ccc(S(=O)(=O)N2CCN(Cc3csc(C)n3)CC2)cc1` gave Marburg entry inh inconclusive, Shiga inhibitor -9.0, Lassa entry inh 6.7% and Cycloheximide cs -0.5.
For O=C(c1ccc(Br)o1)N1CCN=C1SCc1cccnc1 the results were Shiga inhibitor 6.8 and Cycloheximide cs -3.3.
Screening COc1cccc2sc(NC(=O)c3ccc(Br)s3)nc12 returned Marburg entry inh 5.4%, Shiga inhibitor 72.0, Lassa entry inh inconclusive and Cycloheximide cs 31.9*.
For Oc1ccc(/C=C/c2cnccn2)cc1 the results were Marburg entry inh inconclusive, Shiga inhibitor 93.6*, Lassa entry inh 1.2%[46.1 µM] and Cycloheximide cs 34.3*.
`Cc1ccn(C(C)CC(=O)Nc2ccc(-c3ccno3)cc2)n1` (stereo not drawn) gave Shiga inhibitor 16.0 and Cycloheximide cs 6.3.
For Cc1cc(C)nc(SCc2nc3ncccn3c2Br)n1 the results were Marburg entry inh inconclusive, Shiga inhibitor 6.0, Lassa entry inh -0.8% and Cycloheximide cs -5.7.
For Cc1nc(SCC(=O)Nc2ccc(OCc3ccccc3)cc2)n[nH]1 the results were Shiga inhibitor 58.0* and Cycloheximide cs 24.3*.
